Among the data in PubChem BioAssay (EPA / NIEHS) are AC50 and outcome values, retold here.

The target in assay [1] is Luciferin 4-monooxygenase (Photinus pyralis) (UniProt P08659). Put plainly: CCTE_Simmons_QuantiLum_inhib_2: CCTE's Firefly Luciferase Inhibition Assay, Simmons Lab (AID 2283767).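 As to AC50: potency for inhibitors that lower luciferase luminescence relative to DMSO.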 Summed up:
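Luminescence loss relative to DMSO vehicle defines inhibition; detection reagent containing 150 uM D-luciferin and 147 uM dATP (final, pH 7.8) is injected immediately before each read. Enzyme is preincubated with an 8-point titration (5 nM–87.5 uM final) for 30 min at 37C.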

The nature of assay [2]: ACEA_AR_agonist_AUC_viability: ACEA Biosciences xCELLigence Real-Time Cell Analysis on Androgen Receptor Agonism for Viability (AID 2283775).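 As to AC50: viability read 80 hours after compound addition.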 Summed up:
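Real-time impedance tracking of 22Rv1 growth, readings every 5 min for 5 h then hourly; area-under-curve viability endpoint at 80 hours, relative to DMSO. Compounds at eight concentrations, 1:4 steps, top 100 uM, n = 2.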

Assay [3] is described as follows: ACEA_AR_antagonist_AUC_viability: ACEA Biosciences xCELLigence Real-Time Cell Analysis on Androgen Receptor Antagonism for Viability (AID 2283776).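 Also: 22Rv1 human prostate cancer cells growing on impedance electrode plates; hits lower the growth signal relative to DMSO meaning cytotoxicity.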 In outline: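 22Rv1 prostate cells, continuous dosing up to 100 uM final (0.5% DMSO max), duplicate plates. Growth measured by impedance; AUC at 80 h, loss of signal vs DMSO.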
A short description of assay [4]: ACEA_ER_AUC_viability: ACEA Biosciences xCELLigence Real-Time Cell Analysis on Estrogen Receptor Agonism for Viability (AID 2283782).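 Also: continuous compound exposure with impedance area under curve over 80 h; hit means loss of impedance signal meaning reduced cell growth or viability.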 Summed up: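 T-47D; phenol red-free RPMI1640 + 10% CS-FBS; 8 conc., 1:4 serial, max 100 uM final, ≤0.5% DMSO; n = 2; continuous exposure; impedance monitored to 80 h post-dose; AUC vs DMSO.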
A short description of assay [5]: STM_H9_NormalizedViability: Cytotoxicity Assessment at 120 hours in the Stemina devTOX quickPredict H9 human embryonic stem cell (hESC)-based Assay (AID 2283784). In outline:
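Pluripotent H9 cells dosed, fresh medium plus compound q24h → cell layer read by CellTiter-Fluor → RFU blank-corrected, normalized to DMSO 0.1% mean. Loss-of-signal fit, DMSO as baseline.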

The subject of assay [6] is chicken Androgen Receptor (AR), gene 422165. Put plainly: ATG_chAR_XSP1: Attagene TRANS-FACTORIAL Multi-Species (XSP1) HepG2 Assay for chicken Androgen Receptor (AR) (AID 2283768). In outline:
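HepG2 cells transiently transfected with multiplexed GAL4-UAS reporter units expressing chimeric chicken AR-Gal4; 3 nM 6-alpha-fluorotestosterone for partial AR stimulation; 24 h after dosing, reporter mRNA by RT-PCR and capillary electrophoresis, gain-of-signal versus DMSO.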

The target of assay [7] is zebrafish Estrogen Receptor (ESR1), esr1 (gene 259252) (UniProt P57717). Put plainly: ATG_zfER1_XSP1: Attagene TRANS-FACTORIAL Multi-Species (XSP1) HepG2 Assay for zebrafish Estrogen Receptor (ESR1) (AID 2283772). In outline: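 Exogenous chimeric receptor-GAL4 activity is measured in transiently transfected human HepG2 liver cells after 24 h compound exposure. Reporter transcripts are detected by RT-PCR and fluorescent capillary electrophoresis, analysed for signal gain relative to DMSO.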

In assay [8] the test system is zebrafish Estrogen Receptor (ESR2B), gene 317733. Put plainly: ATG_zfER2b_XSP1: Attagene TRANS-FACTORIAL Multi-Species (XSP1) HepG2 Assay for zebrafish Estrogen Receptor (ESR2B) (AID 2283773). Summed up:
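Gain-of-signal endpoint relative to DMSO: reporter transcript levels quantified by RT-PCR and capillary electrophoresis after 24 h compound exposure of HepG2 cells expressing a zebrafish ER2b-Gal4 chimera.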

Assay [9] relates to frog Estrogen Receptor (ESR2), gene 100174814. Description: ATG_frER2_XSP1: Attagene TRANS-FACTORIAL Multi-Species (XSP1) HepG2 Assay for frog Estrogen Receptor (ESR2) (AID 2283774). In outline: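 Transactivation of an exogenous receptor-Gal4 fusion is tracked in transfected HepG2 cells via induced reporter transcript levels. After 24 h treatment, RT-PCR with capillary electrophoresis quantifies signal gain over DMSO.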

Assay [10] relates to frog Estrogen Receptor (ESR1), gene 398734. Description: ATG_frER1_XSP1: Attagene TRANS-FACTORIAL Multi-Species (XSP1) HepG2 Assay for frog Estrogen Receptor (ESR1) (AID 2283777). Summed up: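 Human hepatoma HepG2 cells carried transiently transfected multiplexed Gal4-driven reporters and were exposed to test chemicals for 24 hours. Transcripts were quantified by fluorescent RT-PCR with capillary electrophoresis, referenced to DMSO.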

Assay [11] has as its system zebrafish Estrogen Receptor (ESR2A), gene 317734. Put plainly: ATG_zfER2a_XSP1: Attagene TRANS-FACTORIAL Multi-Species (XSP1) HepG2 Assay for zebrafish Estrogen Receptor (ESR2A) (AID 2283778). In outline:
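Cells were transfected, dosed for 24 h, then total RNA was isolated. After oligo(dT) reverse transcription, reporter sequences were amplified, FAM-labelled by primer extension, digested with HpaI and sized by capillary electrophoresis; DMSO served as baseline.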

For assay [12], the target named is chicken Estrogen Receptor (ESR1), ESR1 (gene 396099) (UniProt P06212). Description: ATG_chERa_XSP1: Attagene TRANS-FACTORIAL Multi-Species (XSP1) HepG2 Assay for chicken Estrogen Receptor (ESR1) (AID 2283779). In outline: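 Human liver HepG2, transient MRTU transfection (NR-Gal4 chimeras, GAL4-UAS reporters); 24 h compound exposure; 3 nM 6-alpha-fluorotestosterone in medium. Total RNA → RT-PCR → 6-FAM primer extension → HpaI → CE. Positive direction vs DMSO baseline.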

The subject of assay [13] is turtle Estrogen Receptor (ESR1), gene 101933533. Description: ATG_trERa_XSP1: Attagene TRANS-FACTORIAL Multi-Species (XSP1) HepG2 Assay for turtle Estrogen Receptor (ESR1) (AID 2283781). In outline: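 Activity was taken as gain of reporter transcript over DMSO controls. HepG2 cells carrying GAL4-UAS-driven reporters were exposed for 24 h before RNA was extracted and reporter sequences were measured by fluorescence after capillary separation.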

Assay [14] concerns turtle Androgen Receptor (AR), gene 101947425. Put plainly: ATG_trAR_XSP1: Attagene TRANS-FACTORIAL Multi-Species (XSP1) HepG2 Assay for turtle Androgen Receptor (AR) (AID 2283786). Summed up: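 HepG2 cells transiently transfected with a turtle AR–GAL4 chimera and GAL4-UAS reporter, co-treated with 3 nM 6-alpha-fluorotestosterone for partial stimulation. Reporter mRNA is quantified at 24 h by RT-PCR and capillary electrophoresis, gain-of-signal versus DMSO.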

Inconclusive results are not listed. Activity calls are given as the source filed them. The calls were made as follows: active = hit-call score of the fitted dose curve at least 0.9, where 1 is the maximum; inconclusive = response in the unintended direction; inactive = score below 0.9.

Luciferin 4-monooxygenase (Photinus pyralis), sequence (P08659 whole entry, looked up): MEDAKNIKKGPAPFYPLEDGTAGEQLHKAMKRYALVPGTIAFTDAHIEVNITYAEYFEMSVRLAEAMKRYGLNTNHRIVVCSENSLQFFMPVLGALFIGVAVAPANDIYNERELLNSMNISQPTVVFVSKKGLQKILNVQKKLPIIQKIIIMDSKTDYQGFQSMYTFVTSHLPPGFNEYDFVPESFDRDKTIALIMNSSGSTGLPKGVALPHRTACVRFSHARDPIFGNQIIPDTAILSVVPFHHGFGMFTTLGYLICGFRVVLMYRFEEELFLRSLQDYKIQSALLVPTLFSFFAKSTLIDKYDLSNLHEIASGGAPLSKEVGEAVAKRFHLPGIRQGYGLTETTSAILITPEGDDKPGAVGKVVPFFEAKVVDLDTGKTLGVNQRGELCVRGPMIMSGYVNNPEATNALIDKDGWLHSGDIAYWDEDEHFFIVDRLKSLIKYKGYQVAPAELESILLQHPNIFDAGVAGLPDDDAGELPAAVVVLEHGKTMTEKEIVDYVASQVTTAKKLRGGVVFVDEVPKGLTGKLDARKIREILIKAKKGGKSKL
chicken Estrogen Receptor (ESR1), ESR1 (gene 396099), sequence (P06212 whole entry, looked up, the tested form may be a part): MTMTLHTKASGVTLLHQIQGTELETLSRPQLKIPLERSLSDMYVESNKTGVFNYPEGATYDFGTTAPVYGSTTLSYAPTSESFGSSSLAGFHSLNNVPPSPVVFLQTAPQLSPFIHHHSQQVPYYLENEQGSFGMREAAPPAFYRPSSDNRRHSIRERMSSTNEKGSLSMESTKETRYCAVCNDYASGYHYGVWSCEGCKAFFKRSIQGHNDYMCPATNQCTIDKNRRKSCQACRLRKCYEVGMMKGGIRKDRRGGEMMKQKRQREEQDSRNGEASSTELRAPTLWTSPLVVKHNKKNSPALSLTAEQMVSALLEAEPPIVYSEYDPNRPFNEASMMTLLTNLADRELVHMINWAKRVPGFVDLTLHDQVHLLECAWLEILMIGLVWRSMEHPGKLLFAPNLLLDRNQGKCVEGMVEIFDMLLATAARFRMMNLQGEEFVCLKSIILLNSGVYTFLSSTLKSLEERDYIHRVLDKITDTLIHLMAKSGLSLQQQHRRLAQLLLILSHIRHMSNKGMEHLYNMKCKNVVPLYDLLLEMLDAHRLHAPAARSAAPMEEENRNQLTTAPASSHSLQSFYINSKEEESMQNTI
zebrafish Estrogen Receptor (ESR1), esr1 (gene 259252), sequence (P57717 whole entry, looked up, the tested form may be a part): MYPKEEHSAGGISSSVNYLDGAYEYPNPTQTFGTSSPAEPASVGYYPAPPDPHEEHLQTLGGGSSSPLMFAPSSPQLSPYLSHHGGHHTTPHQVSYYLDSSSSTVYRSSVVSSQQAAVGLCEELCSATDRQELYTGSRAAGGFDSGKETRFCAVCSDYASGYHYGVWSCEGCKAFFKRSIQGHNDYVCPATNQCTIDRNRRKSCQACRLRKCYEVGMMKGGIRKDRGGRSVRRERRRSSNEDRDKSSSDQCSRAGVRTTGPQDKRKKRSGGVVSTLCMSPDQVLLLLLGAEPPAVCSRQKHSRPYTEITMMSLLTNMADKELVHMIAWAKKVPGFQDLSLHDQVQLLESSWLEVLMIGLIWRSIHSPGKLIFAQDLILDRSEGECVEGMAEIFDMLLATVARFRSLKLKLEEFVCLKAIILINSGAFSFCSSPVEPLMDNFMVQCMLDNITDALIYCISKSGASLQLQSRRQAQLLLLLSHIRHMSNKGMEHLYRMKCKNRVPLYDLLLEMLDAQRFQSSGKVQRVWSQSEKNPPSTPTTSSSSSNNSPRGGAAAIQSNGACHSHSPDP

`N#CSCSC#N`: the AC50 was 53.8 µM (active) in [1]; 7.42 µM (active) in [2]; 7.39 µM (active) in [3]; 6.97 µM (active) in [4]; 20.5 µM (active) in assay [5].

Regarding `C#CC(C)(C)NC(=O)c1cc(Cl)cc(Cl)c1`, the AC50 in assay [6] is 26.4 µM (active); in [8], 52.6 µM (active); in assay [9], 56.3 µM (active); in [3], 26.4 µM (active); in assay [12], 50 µM (active); in assay [13], 64.3 µM (active). For the same compound, the call in assay [7], in assay [2], in [10], in assay [11] and in assay [14] was inactive.

On to `C#CCC1=C(C)C(OC(=O)C2C(C=C(C)C)C2(C)C)CC1=O` (configuration not stated), for which, in assay [1], the call was inactive. The AC50 is 25.3 µM (active) in assay [8]; 23.4 µM (active) in assay [9]; 67.2 µM (active) in assay [2]; 49.8 µM (active) in [3]; 49.8 µM (active) in assay [4].

On to `CC1(C(=O)Nc2ccc(O)c(Cl)c2Cl)CCCCC1`, for which the compound was classed as inactive in assay [1]. The AC50 in assay [2] is 64.9 µM (active); in assay [3], 50 µM (active).

For `CC(=NC#N)N(C)Cc1ccc(Cl)nc1`, the outcome in [2], in [3] and in assay [4] was inactive.

With `CCOP(=O)(NC(C)C)Oc1ccc(SC)c(C)c1` (configuration not stated), the outcome in assay [1] was inactive. Also, the figures for the half-maximal activity concentration (AC50) in assay [2] and in assay [3] were 9.92 µM (active) and 32.7 µM (active), respectively.

As to `COP(=O)(OC)C(O)C(Cl)(Cl)Cl` (configuration not stated), the compound was called inactive in assay [2]. In addition, the AC50 is 50 µM (active) in assay [3] and 76.5 µM (active) in assay [4].

For `Cc1cc(C2CC2)nc(Nc2ccccc2)n1`, the figures for the AC50 in assay [2], in assay [3] and in assay [4] were 75.6 µM (active), 64.2 µM (active) and 77.3 µM (active), respectively.

With `Nc1c(Cl)cc([N+](=O)[O-])cc1Cl`, the AC50 in assay [2] was 58.4 µM (active); in assay [3] it was 50 µM (active).

As to `COP(=O)(NC(C)=O)SC` (configuration not stated), the concentration at half-maximal activity (AC50) in assay [1] was 37.5 µM (active). In addition, the compound was classed as inactive in assay [2], in assay [3] and in assay [4].

With `CCOP(=O)(SC(C)CC)N1CCSC1=O` (configuration not stated), the outcome in assay [1] and in assay [3] was inactive.

For the compound `CCOP(=S)(OCC)Oc1ccc2c(C)c(Cl)c(=O)oc2c1`, the call in [1], in assay [2], in [10], in [11], in assay [12] and in [13] was inactive. In addition, the AC50 was 44.6 µM (active) in [8], 34.6 µM (active) in assay [9] and 31 µM (active) in assay [3].

As for `CSC1=N[C@@](C)(c2ccccc2)C(=O)N1Nc1ccccc1`, the compound was called inactive in assay [1]. The AC50 was 31.6 µM (active) in assay [2], 18.1 µM (active) in assay [3] and 30.1 µM (active) in [5].

As for `CCOP(=S)(OCC)Oc1cc(C)nc(C(C)C)n1`, the outcome in assay [1], in [2] and in assay [3] was inactive. Further, the values for the half-maximal activity concentration (AC50) in [4] and in assay [5] were 82 µM (active) and 87.1 µM (active), respectively.

`CCOP(=S)(OCC)Oc1ccc([N+](=O)[O-])cc1`: the AC50 in assay [1] was 26.9 µM (active). In addition, the compound was called inactive in [2], in assay [3] and in assay [4].
